Growth inhibition data for ten molecules are collected here from PubChem BioAssay (NCI).

The nature of assay [1]: NCI Yeast Anticancer Drug Screen. Data for the rad50 strain (AID 155).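 Note: 0% = growth of vehicle-only cultures of the same strain.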 As to conditions: S. cerevisiae rad50 strain growth inhibition, hits give high values. The method in brief:
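DNA repair mutant yeast, compound exposure, growth read-out; inhibition is taken relative to vehicle.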

A short description of assay [2]: NCI Yeast Anticancer Drug Screen. Data for the mec2-1 strain (AID 157). The note with it: S. cerevisiae mec2-1 strain, hits give high values. The method in brief: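 Cells of the genetically defined mec2-1 yeast strain are incubated with test compound. Inhibition of growth is calculated against vehicle-treated controls.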
The nature of assay [3]: NCI Yeast Anticancer Drug Screen. Data for the sgs1 mgt1 strain (AID 161).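 Note: 0% = growth of cultures given vehicle only.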 The note with it: S. cerevisiae sgs1 mgt1 strain, hits give high values. The method in brief: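 Read-out: growth inhibition vs vehicle controls. Cells: mutant yeast strain deficient in DNA damage repair.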
The nature of assay [4]: NCI Yeast Anticancer Drug Screen. Data for the cln2 rad14 strain (AID 165).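 Note: 0% = growth equal to vehicle treated cultures.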 As to conditions: S. cerevisiae cln2 rad14 strain, hits give high values. In short, it runs like this:
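The screen exposed genetically defined yeast (cln2 rad14) to test compounds and scored growth inhibition relative to vehicle-treated controls.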

A short description of assay [5]: NCI Yeast Anticancer Drug Screen. Data for the bub3 strain (AID 167). The note with it: S. cerevisiae bub3 mutant strain, hits give high values. In short, it runs like this: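 In this screen, a yeast mutant lacking normal mitotic checkpoint function is challenged with compound. Relative growth versus vehicle gives the inhibition value.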
Assay [6] can be described thus: NCI Yeast Anticancer Drug Screen. Data for the mlh1 rad18 strain (AID 175). The note with it: S. cerevisiae mlh1 rad18 strain growth inhibition, hits give high values. In short, it runs like this:
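Compound-treated yeast growth, normalised to vehicle controls. Strain bears defined DNA repair mutations.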

The mark [7] stands for this setting: at 5.0 µM (retest, dose inferred, filed as 0.5).
The mark [8] stands for this setting: at 50.0 µM (retest, dose inferred, filed as 5.0).

Compounds without any hit were thinned out: in the full panel of roughly 79,000, 15% have a hit. A number with no mark means an inactive call. The source made the active and inactive calls. Cut-off read from the data, not from the text of the source: active = growth inhibition above about 70%; inactive = the rest.

With `S=C(Nc1ccccc1)SCc1ccc(Cl)cc1`, the growth inhibition in assay [1] (setting [7]) is 1%; in assay [1] (setting [8]), 96% (active); in assay [1] (at 50.0 µM) it was 90.6% (active); in assay [2] (setting [7]), -6%; in assay [2] (setting [8]), 98% (active); in assay [2] (at 50.0 µM), 67.2%. Also, the growth inhibition in assay [3] (setting [7]) was 1%; in assay [3] (setting [8]), 96% (active); in assay [3] (at 50.0 µM) it was 84.7% (active); in assay [4] (setting [7]), -6%; in assay [4] (setting [8]), 96% (active); in assay [4] (at 50.0 µM) it was 38.5%. Moreover, the growth inhibition in assay [5] (setting [7]) was -5%; in assay [5] (setting [8]), 97% (active); in assay [5] (at 50.0 µM), 86.4% (active); in assay [6] (setting [7]) it was -7%; in assay [6] (setting [8]) it was 97% (active); in assay [6] (at 50.0 µM) it was 85.5% (active).

For `CC(C)CC(C(=O)SCC(C)N1CCCC1)c1ccccc1` (stereo not given), the growth inhibition in assay [1] (setting [7]) is 0%; in assay [1] (setting [8]), 35%; in assay [1] (at 50.0 µM) it was 48%; in assay [2] (setting [7]), 8%; in assay [2] (setting [8]), 33%; in assay [2] (at 50.0 µM), 36.1%. The growth inhibition in assay [3] (setting [7]) is 26%; in assay [3] (setting [8]), 56%; in assay [3] (at 50.0 µM), 49.6%; in assay [4] (setting [7]), 12%; in assay [4] (setting [8]) it was 43%; in assay [4] (at 50.0 µM) it was 71.4% (active). The growth inhibition was 15% in assay [5] (setting [7]); 59% in assay [5] (setting [8]); 51.8% in assay [5] (at 50.0 µM); 11% in assay [6] (setting [7]); 37% in assay [6] (setting [8]); 59.2% in assay [6] (at 50.0 µM).

For `CC1=C(C(=O)Nc2ccccc2)C(c2cccc3ccccc23)C(C(=O)Nc2ccccc2)=C(C)N1`, the growth inhibition in assay [1] (setting [7]) is -2%; in assay [1] (setting [8]) it was 53%; in assay [1] (at 50.0 µM) it was 71% (active); in assay [2] (setting [7]), -17%; in assay [2] (setting [8]), 51%; in assay [2] (at 50.0 µM), 91% (active). Moreover, the growth inhibition in assay [3] (setting [7]) is 0%; in assay [3] (setting [8]), 41%; in assay [3] (at 50.0 µM), 48.6%; in assay [4] (setting [7]), -2%; in assay [4] (setting [8]), 64%; in assay [4] (at 50.0 µM) it was 64.3%. The growth inhibition in assay [5] (setting [7]) was -7%; in assay [5] (setting [8]) it was 53%; in assay [5] (at 50.0 µM) it was 89% (active); in assay [6] (setting [7]), -4%; in assay [6] (setting [8]), 53%; in assay [6] (at 50.0 µM) it was 58.7%.

On to `O=C(Nc1cccc(NC(=O)c2cc(=O)c3ccccc3o2)n1)c1cc(=O)c2ccccc2o1`, for which the growth inhibition in assay [1] (setting [7]) is 34%; in assay [1] (setting [8]), 34%; in assay [1] (at 50.0 µM), 62.6%; in assay [2] (setting [7]), 13%; in assay [2] (setting [8]), 13%; in assay [2] (at 50.0 µM), 14.9%. In addition, the growth inhibition in assay [3] (setting [7]) was -4%; in assay [3] (setting [8]) it was -4%; in assay [3] (at 50.0 µM), 21.7%; in assay [4] (setting [7]), 21%; in assay [4] (setting [8]), 21%; in assay [4] (at 50.0 µM), 24.2%. The growth inhibition is 15% in assay [5] (setting [7]); 15% in assay [5] (setting [8]); 58.5% in assay [5] (at 50.0 µM); 24% in assay [6] (setting [7]); 24% in assay [6] (setting [8]); 67.3% in assay [6] (at 50.0 µM).

With `O=C(N/N=C/c1ccc2c(c1)OCO2)c1ccc([N+](=O)[O-])cc1`, the growth inhibition in assay [1] (setting [7]) is 3%; in assay [1] (setting [8]) it was 2%; in assay [1] (at 50.0 µM) it was 5.35%; in assay [2] (setting [7]) it was -14%; in assay [2] (setting [8]), -15%; in assay [2] (at 50.0 µM), 14.5%. In addition, the growth inhibition was 8% in assay [3] (setting [7]); 7% in assay [3] (setting [8]); 14.8% in assay [3] (at 50.0 µM); 4% in assay [4] (setting [7]); 5% in assay [4] (setting [8]); 30.7% in assay [4] (at 50.0 µM). Besides, the growth inhibition was 0% in assay [5] (setting [7]); 16% in assay [5] (setting [8]); 0.25% in assay [5] (at 50.0 µM); 3% in assay [6] (setting [7]); 13% in assay [6] (setting [8]); 57% in assay [6] (at 50.0 µM).

With `O=[N+]([O-])c1ccc(Sc2ccsc2)c([N+](=O)[O-])c1`, the growth inhibition in assay [1] (setting [7]) is 4%; in assay [1] (setting [8]) it was 79% (active); in assay [1] (at 50.0 µM), 46.5%; in assay [2] (setting [7]), 14%; in assay [2] (setting [8]) it was 87% (active); in assay [2] (at 50.0 µM), 34.5%. The growth inhibition in assay [3] (setting [7]) is 21%; in assay [3] (setting [8]) it was 93% (active); in assay [3] (at 50.0 µM) it was 48.5%; in assay [4] (setting [7]), 4%; in assay [4] (setting [8]), 61%; in assay [4] (at 50.0 µM), 31.8%. Moreover, the growth inhibition in assay [5] (setting [7]) is 11%; in assay [5] (setting [8]) it was 86% (active); in assay [5] (at 50.0 µM), 41.5%; in assay [6] (setting [7]) it was 45%; in assay [6] (setting [8]) it was 96% (active); in assay [6] (at 50.0 µM), 78.8% (active).

Turning to `Cc1ccc(S(=O)(=O)S/C(=N\c2ccccn2)Nc2ccccn2)cc1`, the growth inhibition is 75% (active) in assay [1] (setting [7]); 21% in assay [1] (setting [8]); 38.9% in assay [1] (at 50.0 µM); 72% (active) in assay [2] (setting [7]); 32% in assay [2] (setting [8]); 39.9% in assay [2] (at 50.0 µM). Moreover, the growth inhibition was 90% (active) in assay [3] (setting [7]); 5% in assay [3] (setting [8]); 58.6% in assay [3] (at 50.0 µM); 14% in assay [4] (setting [7]); 16% in assay [4] (setting [8]); 3% in assay [4] (at 50.0 µM). Also, the growth inhibition in assay [5] (setting [7]) is 95% (active); in assay [5] (setting [8]), 11%; in assay [5] (at 50.0 µM), 14%; in assay [6] (setting [7]), 85% (active); in assay [6] (setting [8]), 29%; in assay [6] (at 50.0 µM), 52.1%.

With `Nc1ccccc1[S][Sn]([c]1ccccc1)([c]1ccccc1)[c]1ccccc1`, the growth inhibition is 99% (active) in assay [1] (setting [7]); 98% (active) in assay [1] (setting [8]); 98.5% (active) in assay [1] (at 50.0 µM); 99% (active) in assay [2] (setting [7]); 98% (active) in assay [2] (setting [8]); 98.5% (active) in assay [2] (at 50.0 µM). The growth inhibition in assay [3] (setting [7]) was 99% (active); in assay [3] (setting [8]), 99% (active); in assay [3] (at 50.0 µM), 98.5% (active); in assay [4] (setting [7]) it was 98% (active); in assay [4] (setting [8]), 98% (active); in assay [4] (at 50.0 µM) it was 98% (active). The growth inhibition in assay [5] (setting [7]) is 97% (active); in assay [5] (setting [8]), 99% (active); in assay [5] (at 50.0 µM) it was 98.3% (active); in assay [6] (setting [7]), 99% (active); in assay [6] (setting [8]) it was 99% (active); in assay [6] (at 50.0 µM) it was 98.3% (active).

With `c1c2c(cc(-n3nnc4c3CCCCCC4)c1-n1nnc3c1CCCCCC3)CCCCCC2`, the growth inhibition in assay [1] (setting [7]) was 30%; in assay [1] (setting [8]), 30%; in assay [1] (at 50.0 µM) it was 89.4% (active); in assay [2] (setting [7]), 26%; in assay [2] (setting [8]), 26%; in assay [2] (at 50.0 µM) it was 90.5% (active). In addition, the growth inhibition in assay [3] (setting [7]) is 23%; in assay [3] (setting [8]) it was 23%; in assay [3] (at 50.0 µM), 89.5% (active); in assay [4] (setting [7]) it was 17%; in assay [4] (setting [8]), 17%; in assay [4] (at 50.0 µM), 91.1% (active). Also, the growth inhibition in assay [5] (setting [7]) was 7%; in assay [5] (setting [8]), 7%; in assay [5] (at 50.0 µM), 90.4% (active); in assay [6] (setting [7]), 27%; in assay [6] (setting [8]) it was 27%; in assay [6] (at 50.0 µM), 87.3% (active).

As to `C=C(C)C1CC/C(C)=C/CCC2(C)OC2CC/C(CO)=C\C1O` (stereo not given), the growth inhibition is 52% in assay [1] (setting [7]); 89% (active) in assay [1] (setting [8]); 91.1% (active) in assay [1] (at 50.0 µM); 80% (active) in assay [2] (setting [7]); 96% (active) in assay [2] (setting [8]); 93% (active) in assay [2] (at 50.0 µM). Also, the growth inhibition in assay [3] (setting [7]) was 41%; in assay [3] (setting [8]), 95% (active); in assay [3] (at 50.0 µM), 93% (active); in assay [4] (setting [7]), 48%; in assay [4] (setting [8]), 85% (active); in assay [4] (at 50.0 µM) it was 91.7% (active). The growth inhibition in assay [5] (setting [7]) is 90% (active); in assay [5] (setting [8]), 94% (active); in assay [5] (at 50.0 µM), 91.8% (active); in assay [6] (setting [7]), 87% (active); in assay [6] (setting [8]), 96% (active); in assay [6] (at 50.0 µM), 91.5% (active).
